Results from publication PMC7862700, “An all-to-all approach to the identification of sequence-specific readers for epigenetic DNA modifications on cytosine”.

Legend:
Assay in all cases: DAPPL (digital affinity profiling via proximity ligation, sequencing); 10 mM Tris-HCl pH 7.5, 50 mM NaCl, 1 mM DTT, 4% glycerol, room temperature, 30 min; GST-TFs on glutathione beads, 16-mer random dsDNA library, 0.1% formaldehyde crosslink after washing; high values mean tight binding
[1] = biological target: T1, FLI1 (Homo sapiens, UniProt Q01543 1-452); conditions: protein: recombinant; tags: N-terminal GST; dsDNA, one strand shown
T1 sequence: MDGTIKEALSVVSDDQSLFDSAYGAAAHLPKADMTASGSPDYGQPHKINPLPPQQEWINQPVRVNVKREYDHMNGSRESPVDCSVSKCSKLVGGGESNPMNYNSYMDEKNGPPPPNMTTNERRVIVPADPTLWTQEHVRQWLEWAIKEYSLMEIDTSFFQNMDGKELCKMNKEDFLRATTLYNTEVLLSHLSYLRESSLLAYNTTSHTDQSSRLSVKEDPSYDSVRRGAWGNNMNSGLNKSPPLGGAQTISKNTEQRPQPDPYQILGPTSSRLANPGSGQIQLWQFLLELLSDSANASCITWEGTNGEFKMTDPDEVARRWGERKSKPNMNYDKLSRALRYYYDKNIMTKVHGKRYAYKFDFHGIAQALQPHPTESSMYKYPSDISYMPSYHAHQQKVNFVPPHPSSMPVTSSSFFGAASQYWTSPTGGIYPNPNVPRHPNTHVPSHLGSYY
Summary of the method: (§1)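 Yeast served to express human transcription factors as GST fusions, which were then captured on glutathione beads and labelled with DNA barcodes. Pooled with a tag-only sample, they were incubated with 200 nmole of a 16-mer random double-stranded DNA library for 30 min at room temperature in Tris/NaCl/DTT/glycerol buffer, washed, crosslinked with 0.1% formaldehyde, ligated by proximity, amplified by PCR and sequenced. Dividing each hexamer's read frequency for a factor by its frequency for the tag-only sample gives the binding signal.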

[2] = biological target: T2, ELK1 (Homo sapiens, UniProt P19419 1-428); conditions: protein: recombinant; tags: N-terminal GST; dsDNA, one strand shown
T2 sequence: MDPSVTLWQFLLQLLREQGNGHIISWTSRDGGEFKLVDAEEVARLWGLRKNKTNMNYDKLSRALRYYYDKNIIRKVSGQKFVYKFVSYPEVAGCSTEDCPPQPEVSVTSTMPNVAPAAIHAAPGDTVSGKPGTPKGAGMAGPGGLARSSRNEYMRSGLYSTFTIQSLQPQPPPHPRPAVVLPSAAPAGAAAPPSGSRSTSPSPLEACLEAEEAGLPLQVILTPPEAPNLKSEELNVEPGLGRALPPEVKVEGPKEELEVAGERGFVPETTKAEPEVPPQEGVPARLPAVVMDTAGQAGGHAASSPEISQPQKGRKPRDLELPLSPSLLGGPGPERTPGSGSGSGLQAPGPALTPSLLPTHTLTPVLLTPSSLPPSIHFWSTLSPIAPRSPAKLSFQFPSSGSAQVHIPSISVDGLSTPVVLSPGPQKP
Summary of the method: as §1

[3] = biological target: T3, GABPA (Homo sapiens, UniProt Q06546 1-454); conditions: protein: recombinant; tags: N-terminal GST; dsDNA, one strand shown
T3 sequence: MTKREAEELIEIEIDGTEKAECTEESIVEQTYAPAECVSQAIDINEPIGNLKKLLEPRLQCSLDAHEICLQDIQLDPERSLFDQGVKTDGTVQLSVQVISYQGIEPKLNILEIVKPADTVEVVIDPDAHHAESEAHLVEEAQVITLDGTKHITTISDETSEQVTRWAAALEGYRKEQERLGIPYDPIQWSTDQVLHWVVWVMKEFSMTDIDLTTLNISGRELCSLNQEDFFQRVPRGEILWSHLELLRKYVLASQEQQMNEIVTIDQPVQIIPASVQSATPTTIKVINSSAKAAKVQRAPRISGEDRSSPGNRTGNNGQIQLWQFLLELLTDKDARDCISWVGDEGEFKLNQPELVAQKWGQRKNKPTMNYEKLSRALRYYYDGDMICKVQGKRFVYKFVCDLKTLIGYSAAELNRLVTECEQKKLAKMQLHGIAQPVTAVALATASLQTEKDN
Summary of the method: as §1

[4] = biological target: T4, ERG (Homo sapiens, UniProt P11308 1-479); conditions: protein: recombinant; tags: N-terminal GST; dsDNA, one strand shown
T4 sequence: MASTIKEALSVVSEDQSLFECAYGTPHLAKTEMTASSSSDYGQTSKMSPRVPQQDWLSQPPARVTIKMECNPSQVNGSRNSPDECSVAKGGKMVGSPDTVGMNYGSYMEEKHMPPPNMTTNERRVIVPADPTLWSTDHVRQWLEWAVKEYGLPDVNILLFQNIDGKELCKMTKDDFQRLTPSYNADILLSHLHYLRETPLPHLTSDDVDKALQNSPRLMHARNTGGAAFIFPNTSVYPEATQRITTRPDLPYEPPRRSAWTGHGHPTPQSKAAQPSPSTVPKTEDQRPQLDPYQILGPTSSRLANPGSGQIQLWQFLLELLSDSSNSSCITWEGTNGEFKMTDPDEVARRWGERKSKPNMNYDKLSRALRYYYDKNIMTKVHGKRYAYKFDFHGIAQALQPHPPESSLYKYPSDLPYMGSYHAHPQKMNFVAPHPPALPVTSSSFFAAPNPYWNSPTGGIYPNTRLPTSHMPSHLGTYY
Summary of the method: as §1

[5] = biological target: ELF1 (Homo sapiens, UniProt P32519 1-619); conditions: protein: recombinant; tags: N-terminal GST; dsDNA, one strand shown
Summary of the method: as §1

[6] = biological target: T5, EHF (Homo sapiens, UniProt Q9NZC4 1-300); conditions: protein: recombinant; tags: N-terminal GST; dsDNA, one strand shown
T5 sequence: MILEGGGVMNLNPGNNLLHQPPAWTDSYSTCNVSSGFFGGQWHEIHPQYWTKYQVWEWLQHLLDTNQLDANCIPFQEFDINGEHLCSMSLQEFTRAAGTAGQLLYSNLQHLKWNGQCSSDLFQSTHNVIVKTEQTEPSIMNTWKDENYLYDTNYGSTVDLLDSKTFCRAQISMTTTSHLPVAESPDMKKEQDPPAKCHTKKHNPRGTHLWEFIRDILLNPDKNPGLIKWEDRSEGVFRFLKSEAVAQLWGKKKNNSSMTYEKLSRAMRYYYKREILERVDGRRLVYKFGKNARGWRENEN
Summary of the method: as §1

[7] = biological target: SPI1 (Homo sapiens, UniProt P17947 1-270); conditions: protein: recombinant; tags: N-terminal GST; dsDNA, one strand shown
Summary of the method: as §1

[8] = biological target: SPIB (Homo sapiens, UniProt Q01892 1-262); conditions: protein: recombinant; tags: N-terminal GST; dsDNA, one strand shown
Summary of the method: as §1

[9] = biological target: T6, ELK3 (Homo sapiens, UniProt P41970 1-407); conditions: protein: recombinant; tags: N-terminal GST; dsDNA, one strand shown
T6 sequence: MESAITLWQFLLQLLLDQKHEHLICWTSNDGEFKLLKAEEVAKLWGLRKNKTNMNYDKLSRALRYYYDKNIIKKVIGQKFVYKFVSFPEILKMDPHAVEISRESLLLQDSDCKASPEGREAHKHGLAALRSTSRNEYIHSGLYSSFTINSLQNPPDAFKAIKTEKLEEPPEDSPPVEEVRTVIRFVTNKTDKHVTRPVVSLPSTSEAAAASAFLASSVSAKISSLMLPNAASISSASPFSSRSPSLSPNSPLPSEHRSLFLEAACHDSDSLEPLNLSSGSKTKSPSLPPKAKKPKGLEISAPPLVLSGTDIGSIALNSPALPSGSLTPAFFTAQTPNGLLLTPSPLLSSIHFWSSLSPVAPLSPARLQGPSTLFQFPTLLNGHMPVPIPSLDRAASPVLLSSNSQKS
Summary of the method: as §1

[10] = biological target: T7, FEV (Homo sapiens, UniProt Q99581 1-238); conditions: protein: recombinant; tags: N-terminal GST; dsDNA, one strand shown
T7 sequence: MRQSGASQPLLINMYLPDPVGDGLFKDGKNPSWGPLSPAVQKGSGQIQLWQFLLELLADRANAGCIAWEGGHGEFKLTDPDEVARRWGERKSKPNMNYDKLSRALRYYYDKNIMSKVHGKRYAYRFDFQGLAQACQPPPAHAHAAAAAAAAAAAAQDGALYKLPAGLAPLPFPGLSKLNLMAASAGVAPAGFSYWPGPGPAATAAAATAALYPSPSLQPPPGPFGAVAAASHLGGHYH
Summary of the method: as §1

[11] = biological target: ETV5 (Homo sapiens, UniProt P41161 1-510); conditions: protein: recombinant; tags: N-terminal GST; dsDNA, one strand shown
Summary of the method: as §1

[12] = biological target: HSF1 (Homo sapiens, UniProt Q00613 1-529); conditions: protein: recombinant; tags: N-terminal GST; chain copies: 3; dsDNA, one strand shown
Summary of the method: as §1

[13] = biological target: T8, SPIC (Homo sapiens, UniProt Q8N5J4 1-248); conditions: protein: recombinant; tags: N-terminal GST; dsDNA, one strand shown
T8 sequence: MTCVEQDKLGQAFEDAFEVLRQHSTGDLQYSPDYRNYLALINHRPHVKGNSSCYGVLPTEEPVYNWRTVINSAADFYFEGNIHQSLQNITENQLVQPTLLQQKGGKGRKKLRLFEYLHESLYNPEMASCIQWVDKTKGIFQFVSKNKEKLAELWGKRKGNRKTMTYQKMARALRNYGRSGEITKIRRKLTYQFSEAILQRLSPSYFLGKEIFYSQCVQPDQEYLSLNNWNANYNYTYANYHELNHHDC
Summary of the method: as §1

[14] = biological target: ELF4 (Homo sapiens, UniProt Q99607 1-663); conditions: protein: recombinant; tags: N-terminal GST; dsDNA, one strand shown
Summary of the method: as §1

[15] = biological target: T9, ELK4 (Homo sapiens, UniProt P28324-2 1-405); conditions: protein: recombinant; tags: N-terminal GST; dsDNA, one strand shown
T9 sequence: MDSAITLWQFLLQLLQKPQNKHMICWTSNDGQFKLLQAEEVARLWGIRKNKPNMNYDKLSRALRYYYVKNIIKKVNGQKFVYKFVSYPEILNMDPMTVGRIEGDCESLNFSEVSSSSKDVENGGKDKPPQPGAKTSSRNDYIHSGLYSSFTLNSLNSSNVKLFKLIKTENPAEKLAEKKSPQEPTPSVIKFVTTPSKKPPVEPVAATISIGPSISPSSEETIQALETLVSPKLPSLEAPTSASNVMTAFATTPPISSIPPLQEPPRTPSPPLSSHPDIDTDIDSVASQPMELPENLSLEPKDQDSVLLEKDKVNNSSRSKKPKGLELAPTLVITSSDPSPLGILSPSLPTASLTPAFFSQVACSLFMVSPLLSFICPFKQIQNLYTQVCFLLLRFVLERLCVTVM
Summary of the method: as §1

[16] = biological target: T10, ETV2 (Homo sapiens, UniProt O00321 1-342); conditions: protein: recombinant; tags: N-terminal GST; dsDNA, one strand shown
T10 sequence: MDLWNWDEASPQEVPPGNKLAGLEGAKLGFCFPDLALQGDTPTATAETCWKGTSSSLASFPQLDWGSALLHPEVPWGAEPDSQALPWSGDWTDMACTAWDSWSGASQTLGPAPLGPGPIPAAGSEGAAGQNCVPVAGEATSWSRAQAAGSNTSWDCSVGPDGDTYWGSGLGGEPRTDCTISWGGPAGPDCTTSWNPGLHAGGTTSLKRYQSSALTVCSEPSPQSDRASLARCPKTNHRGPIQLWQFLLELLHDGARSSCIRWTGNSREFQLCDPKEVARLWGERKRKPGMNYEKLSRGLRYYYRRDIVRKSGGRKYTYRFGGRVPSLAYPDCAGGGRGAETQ
Summary of the method: as §1

[17] = biological target: T11, ELF3 (Homo sapiens, UniProt P78545 1-371); conditions: protein: recombinant; tags: N-terminal GST; dsDNA, one strand shown
T11 sequence: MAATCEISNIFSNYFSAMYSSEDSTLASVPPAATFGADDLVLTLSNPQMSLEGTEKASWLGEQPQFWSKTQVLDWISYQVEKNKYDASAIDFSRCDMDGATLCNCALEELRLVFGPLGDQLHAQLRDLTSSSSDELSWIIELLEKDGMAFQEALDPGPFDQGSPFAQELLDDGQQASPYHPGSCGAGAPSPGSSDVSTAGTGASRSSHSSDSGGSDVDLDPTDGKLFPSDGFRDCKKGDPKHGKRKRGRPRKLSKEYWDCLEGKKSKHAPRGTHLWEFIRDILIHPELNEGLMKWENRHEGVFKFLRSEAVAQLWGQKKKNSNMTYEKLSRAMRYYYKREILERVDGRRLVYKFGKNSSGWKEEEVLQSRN
Summary of the method: as §1

[18] = biological target: CRX (Homo sapiens, UniProt O43186 1-299); conditions: protein: recombinant; tags: N-terminal GST; dsDNA, one strand shown
Summary of the method: as §1

[19] = biological target: ETV1 (Homo sapiens, UniProt P50549 1-477); conditions: protein: recombinant; tags: N-terminal GST; dsDNA, one strand shown
Summary of the method: as §1

Chain of SPIB (Q01892 whole entry): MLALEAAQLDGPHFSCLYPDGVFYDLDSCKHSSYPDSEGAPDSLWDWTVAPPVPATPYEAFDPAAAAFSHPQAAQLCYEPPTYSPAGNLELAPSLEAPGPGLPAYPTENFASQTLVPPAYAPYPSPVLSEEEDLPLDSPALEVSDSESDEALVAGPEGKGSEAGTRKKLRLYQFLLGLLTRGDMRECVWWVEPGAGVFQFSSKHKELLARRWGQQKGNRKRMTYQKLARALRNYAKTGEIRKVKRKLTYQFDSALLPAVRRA
Chain of ELF1 (P32519 whole entry): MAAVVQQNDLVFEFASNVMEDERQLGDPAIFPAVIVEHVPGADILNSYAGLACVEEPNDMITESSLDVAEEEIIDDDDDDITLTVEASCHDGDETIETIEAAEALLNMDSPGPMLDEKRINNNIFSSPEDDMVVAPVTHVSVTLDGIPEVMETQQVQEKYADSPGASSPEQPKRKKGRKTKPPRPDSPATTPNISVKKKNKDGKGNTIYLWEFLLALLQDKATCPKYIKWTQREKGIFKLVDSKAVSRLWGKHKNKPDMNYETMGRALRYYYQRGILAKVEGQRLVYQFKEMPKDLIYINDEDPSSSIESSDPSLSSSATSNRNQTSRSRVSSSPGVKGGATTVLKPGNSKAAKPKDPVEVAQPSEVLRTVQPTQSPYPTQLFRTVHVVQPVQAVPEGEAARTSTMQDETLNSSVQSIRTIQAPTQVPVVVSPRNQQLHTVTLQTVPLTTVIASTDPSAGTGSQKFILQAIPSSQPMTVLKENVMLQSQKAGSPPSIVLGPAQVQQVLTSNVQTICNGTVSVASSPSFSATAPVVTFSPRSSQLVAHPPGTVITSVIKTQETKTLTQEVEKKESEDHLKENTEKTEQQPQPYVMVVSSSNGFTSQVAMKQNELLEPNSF
Chain of ETV1 (P50549 whole entry): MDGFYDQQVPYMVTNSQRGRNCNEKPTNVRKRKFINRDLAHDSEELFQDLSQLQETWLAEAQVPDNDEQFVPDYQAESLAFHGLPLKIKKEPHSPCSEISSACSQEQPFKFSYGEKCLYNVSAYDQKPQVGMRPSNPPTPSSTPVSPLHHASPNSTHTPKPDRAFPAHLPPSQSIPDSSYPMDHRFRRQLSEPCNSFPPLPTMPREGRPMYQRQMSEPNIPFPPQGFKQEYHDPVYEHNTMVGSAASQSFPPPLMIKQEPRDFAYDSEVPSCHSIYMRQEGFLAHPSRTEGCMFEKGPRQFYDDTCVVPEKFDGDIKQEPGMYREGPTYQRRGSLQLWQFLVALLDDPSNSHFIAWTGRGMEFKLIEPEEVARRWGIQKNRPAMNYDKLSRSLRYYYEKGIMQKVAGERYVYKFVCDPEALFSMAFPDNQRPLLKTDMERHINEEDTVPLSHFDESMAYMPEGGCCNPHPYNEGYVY
Chain of ETV5 (P41161 whole entry): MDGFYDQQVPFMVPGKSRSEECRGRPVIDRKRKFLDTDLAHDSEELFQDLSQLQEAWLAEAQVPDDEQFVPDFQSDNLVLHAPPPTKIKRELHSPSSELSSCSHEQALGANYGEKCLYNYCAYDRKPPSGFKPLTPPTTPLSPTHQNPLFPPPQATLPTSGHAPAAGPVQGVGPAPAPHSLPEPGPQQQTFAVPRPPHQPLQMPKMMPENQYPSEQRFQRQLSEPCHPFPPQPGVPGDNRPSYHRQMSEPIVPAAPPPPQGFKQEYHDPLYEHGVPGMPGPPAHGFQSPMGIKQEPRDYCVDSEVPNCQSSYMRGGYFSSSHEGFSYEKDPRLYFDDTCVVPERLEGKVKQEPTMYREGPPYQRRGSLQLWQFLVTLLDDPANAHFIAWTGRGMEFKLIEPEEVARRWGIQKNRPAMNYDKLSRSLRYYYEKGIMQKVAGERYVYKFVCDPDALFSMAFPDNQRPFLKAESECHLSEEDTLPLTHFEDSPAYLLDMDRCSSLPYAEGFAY
Chain of CRX (O43186 whole entry): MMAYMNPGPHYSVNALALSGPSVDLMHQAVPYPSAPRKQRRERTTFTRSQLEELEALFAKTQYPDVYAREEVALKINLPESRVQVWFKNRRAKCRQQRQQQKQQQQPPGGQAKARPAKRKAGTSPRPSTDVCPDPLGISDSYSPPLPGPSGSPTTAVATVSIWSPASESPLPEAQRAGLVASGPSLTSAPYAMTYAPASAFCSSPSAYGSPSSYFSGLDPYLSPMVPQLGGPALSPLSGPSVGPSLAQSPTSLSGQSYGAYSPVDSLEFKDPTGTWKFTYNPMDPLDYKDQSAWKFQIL
Chain of HSF1 (Q00613 whole entry): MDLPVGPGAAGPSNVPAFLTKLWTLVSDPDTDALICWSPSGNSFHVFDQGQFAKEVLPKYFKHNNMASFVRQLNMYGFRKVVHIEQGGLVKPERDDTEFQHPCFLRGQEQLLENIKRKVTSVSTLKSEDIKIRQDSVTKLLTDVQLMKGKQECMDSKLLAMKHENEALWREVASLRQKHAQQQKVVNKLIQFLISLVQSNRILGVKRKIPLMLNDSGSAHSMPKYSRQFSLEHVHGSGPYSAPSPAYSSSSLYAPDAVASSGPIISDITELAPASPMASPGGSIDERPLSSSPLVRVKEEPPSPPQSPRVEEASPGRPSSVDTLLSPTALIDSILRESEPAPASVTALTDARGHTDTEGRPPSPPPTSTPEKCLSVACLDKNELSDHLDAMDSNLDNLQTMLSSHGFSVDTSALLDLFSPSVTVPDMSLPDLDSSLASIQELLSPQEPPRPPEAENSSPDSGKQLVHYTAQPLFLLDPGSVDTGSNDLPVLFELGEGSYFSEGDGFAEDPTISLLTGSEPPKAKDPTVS
Chain of ELF4 (Q99607 whole entry): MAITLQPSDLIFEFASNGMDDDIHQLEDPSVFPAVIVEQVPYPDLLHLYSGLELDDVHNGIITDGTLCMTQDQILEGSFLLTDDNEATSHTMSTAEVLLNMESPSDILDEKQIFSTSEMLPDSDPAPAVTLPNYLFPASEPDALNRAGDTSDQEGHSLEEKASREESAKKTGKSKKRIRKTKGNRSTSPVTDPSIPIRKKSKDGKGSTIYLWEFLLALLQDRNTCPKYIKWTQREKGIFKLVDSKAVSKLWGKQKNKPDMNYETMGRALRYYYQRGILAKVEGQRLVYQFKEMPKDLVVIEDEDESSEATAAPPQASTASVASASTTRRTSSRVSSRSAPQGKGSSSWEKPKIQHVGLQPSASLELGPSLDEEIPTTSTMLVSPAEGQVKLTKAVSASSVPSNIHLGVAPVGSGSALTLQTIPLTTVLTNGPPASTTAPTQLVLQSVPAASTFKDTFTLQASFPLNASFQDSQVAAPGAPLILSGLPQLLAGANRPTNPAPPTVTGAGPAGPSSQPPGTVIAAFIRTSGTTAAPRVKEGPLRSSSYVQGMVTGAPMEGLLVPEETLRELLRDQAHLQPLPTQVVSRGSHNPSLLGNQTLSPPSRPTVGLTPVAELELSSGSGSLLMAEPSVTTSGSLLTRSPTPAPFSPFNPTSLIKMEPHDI

Sequence: AACGAT
- binding signal [1]: 1.28 fold enrichment (6-mer frequency, TF over GST control)
- binding signal [2]: 1.16 fold enrichment (6-mer frequency, TF over GST control)
- binding signal [3]: 1.13 fold enrichment (6-mer frequency, TF over GST control)
- binding signal [4]: 1.21 fold enrichment (6-mer frequency, TF over GST control)
- binding signal [5]: 1.24 fold enrichment (6-mer frequency, TF over GST control)
- binding signal [6]: 1.17 fold enrichment (6-mer frequency, TF over GST control)
- binding signal [7]: 1.17 fold enrichment (6-mer frequency, TF over GST control)
- binding signal [8]: 1.21 fold enrichment (6-mer frequency, TF over GST control)
- binding signal [9]: 1.24 fold enrichment (6-mer frequency, TF over GST control)
- binding signal [10]: 1.15 fold enrichment (6-mer frequency, TF over GST control)
- binding signal [11]: 1.22 fold enrichment (6-mer frequency, TF over GST control)
- binding signal [12]: 1.32 fold enrichment (6-mer frequency, TF over GST control)
- binding signal [13]: 1.19 fold enrichment (6-mer frequency, TF over GST control)
- binding signal [14]: 1.17 fold enrichment (6-mer frequency, TF over GST control)
- binding signal [15]: 1.15 fold enrichment (6-mer frequency, TF over GST control)
- binding signal [16]: 1.35 fold enrichment (6-mer frequency, TF over GST control)
- binding signal [17]: 1.08 fold enrichment (6-mer frequency, TF over GST control)
- binding signal [18]: 1.38 fold enrichment (6-mer frequency, TF over GST control)
- binding signal [19]: 1.19 fold enrichment (6-mer frequency, TF over GST control)
